Experimental findings from PubChem BioAssay are described below.

A short description of test [1]: HepG2 liver cancer cell viability effects, profiling panel, resazurin fluorescence, 24 h, PK04 Diversity Set (AID 1172). Also: test concentration not given here. Conditions: higher = more signal. A general note: Alamar Blue is a resazurin reagent that responds to reducing activity.
Test [2] in a line: basal S. cerevisiae growth modulation, no modifier, primary screen, OD600, strain BY4716, 24 h, basal condition (AID 1173). The settings on record: OD600, 24 h, higher = more signal, called active from +8 up or from −8 down.
The nature of test [3]: MM1S myeloma cell viability, profiling panel, resazurin fluorescence, basal, 24 h, PK04 Diversity Set (AID 1174).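 Also: MM1S multiple myeloma cell line; test concentration not given here.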 Conditions: higher = more signal, called active from +8 up or from −8 down.
The target of test [4] is Dihydroorotate dehydrogenase (quinone), mitochondrial (Plasmodium falciparum (isolate 3D7)) (UniProt Q08210). Briefly: PfDHODH enzyme inhibitors, primary screen, biochemical, C-terminal His tag, absorbance 600 nm (AID 1175).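 Also: recombinant parasite enzyme with a five histidine tag at its C terminus; test concentration not given here.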 The settings on record: DCIP absorbance 600 nm, higher = more signal, called active from +8 up or from −8 down.
Chain of Dihydroorotate dehydrogenase (quinone), mitochondrial (Plasmodium falciparum (isolate 3D7)) (Q08210 whole entry, looked up): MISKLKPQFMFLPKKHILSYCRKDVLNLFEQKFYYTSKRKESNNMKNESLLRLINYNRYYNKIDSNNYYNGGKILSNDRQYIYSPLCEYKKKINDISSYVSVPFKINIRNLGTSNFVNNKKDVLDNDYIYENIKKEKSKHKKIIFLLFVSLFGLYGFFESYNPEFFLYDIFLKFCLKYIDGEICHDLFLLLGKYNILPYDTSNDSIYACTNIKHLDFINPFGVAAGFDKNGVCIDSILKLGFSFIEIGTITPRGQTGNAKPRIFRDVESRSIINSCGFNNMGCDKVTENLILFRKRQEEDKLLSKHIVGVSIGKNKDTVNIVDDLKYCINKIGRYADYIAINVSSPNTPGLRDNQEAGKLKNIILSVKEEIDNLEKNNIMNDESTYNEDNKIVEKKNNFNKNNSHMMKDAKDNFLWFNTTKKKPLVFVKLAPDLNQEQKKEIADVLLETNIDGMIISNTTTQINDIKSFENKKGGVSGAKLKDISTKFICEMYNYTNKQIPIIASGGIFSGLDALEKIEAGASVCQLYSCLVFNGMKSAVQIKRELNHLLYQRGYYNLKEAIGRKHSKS
A short description of test [5]: P. aeruginosa biofilm formation inhibitors, primary screen, strain PAO1, LB-PBS medium, absorbance 600 nm (AID 1176). Also: test concentration not given here. The settings on record: P. aeruginosa PAO1 growth/biofilm, A600, 12 h; higher = more signal.
The nature of test [6]: S. cerevisiae RM11-1a growth modifiers, primary screen, strain RM11-1a, OD600, basal, 24 h (AID 1177).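 Also: cultures grown under basal conditions with no added stressor; test concentration not given here.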 The settings on record: OD600, 24 h, higher = more signal, called active from +8 up or from −8 down.
The nature of test [7]: E. coli acrAB mutant growth effects, primary screen, E. coli filamentation inducers, strain DRC39, OD650, 24 h (AID 1178).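 Also: growth measured as culture turbidity by optical density at 650 nm; test concentration not given here.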 Conditions: higher = more signal, called active from +8 up or from −8 down.
Test [8] is described as follows: E. coli acrAB mutant growth effects, primary screen, E. coli filamentation inducers, strain DRC39, OD650, 48 h (AID 1179).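 Also: screen aims at cell division blockers that make cells filament.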 The settings on record: E. coli DRC39 delta-acrAB growth, higher = more signal, called active from +8 up or from −8 down.
A short description of test [9]: RPMI8226 myeloma cell viability, profiling panel, resazurin fluorescence, basal, 24 h, PK04 Diversity Set (AID 1180).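 Also: RPMI8826 multiple myeloma cell line at 5000 cells per well; test concentration not given here.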 The settings on record: higher = more signal.
In test [10] the target is E3 ubiquitin-protein ligase XIAP (Homo sapiens) (UniProt P98170). Briefly: XIAP binders, primary screen, biophysical, small-molecule microarray, fluorescence 635 nm (AID 1181).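 Also: score merges 667 nm emission and signal to noise over triplicate slides.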 Conditions: small-molecule microarray binding, higher = more signal.
Chain of E3 ubiquitin-protein ligase XIAP (Homo sapiens) (P98170 whole entry, looked up): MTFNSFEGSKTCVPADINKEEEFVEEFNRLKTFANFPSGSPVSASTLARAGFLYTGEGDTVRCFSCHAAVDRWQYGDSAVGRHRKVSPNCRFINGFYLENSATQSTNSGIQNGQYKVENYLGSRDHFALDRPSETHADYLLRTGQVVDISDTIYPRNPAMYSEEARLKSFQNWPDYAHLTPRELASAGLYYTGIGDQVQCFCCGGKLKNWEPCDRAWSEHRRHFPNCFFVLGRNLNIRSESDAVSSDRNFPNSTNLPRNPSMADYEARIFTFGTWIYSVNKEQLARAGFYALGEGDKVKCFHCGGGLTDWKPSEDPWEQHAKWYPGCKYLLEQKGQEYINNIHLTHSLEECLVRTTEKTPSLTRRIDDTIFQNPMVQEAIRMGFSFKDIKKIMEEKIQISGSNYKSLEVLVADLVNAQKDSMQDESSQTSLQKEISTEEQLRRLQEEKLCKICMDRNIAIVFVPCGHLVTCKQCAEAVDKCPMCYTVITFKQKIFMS

Active and inactive are the calls of the source. Unless noted, no rule for the calls is given here.

Regarding `CC(C)(C)OC(=O)CC[C@@]12N=C(c3ccc(OCCCO)cc3)O[C@@H]1c1ccccc1N(CCS(=O)(=O)c1ccccc1)C2=O`, the z-score in test [1] is -0.223; in test [2], 0.508 (inactive); in [3] it was -1.95 (inactive); in test [5], 0.218 (inactive); in [6], 1.44 (inactive); in test [7], 1.25 (inactive). Further, the z-score is 1.56 (inactive) in test [8] and -0.835 in test [9]. The composite z-score is -0.298 (inactive) in test [4] and 0.0801 in test [10].
As to `COCCOC(=O)N1C(=O)[C@@]2(c3cc(C#Cc4ccc(OC)cc4)ccc31)[C@H](C(N)=O)[C@H]1C(=O)O[C@H](c3ccccc3)[C@H](c3ccccc3)N1[C@@H]2c1ccccc1OCCO`, the z-score in test [1] was -0.483; in test [2], 1.06 (inactive); in test [3], -2.17 (inactive); in [5], 2.94 (inactive); in test [6] it was 1.5 (inactive); in [7] it was -0.688 (inactive). Besides, the z-score in [8] is -0.469 (inactive); in test [9] it was -2.68. The composite z-score in [4] is 0.361 (inactive); in test [10], 0.0748.
With `O=C(NCc1ccc(F)cc1)[C@H]1C[C@H]2C(=O)N[C@@H](Cc3ccccc3)C(=O)N2[C@H]1c1ccc(O)cc1`, the z-score in test [1] was -0.354; in test [2], 1.41 (inactive); in test [3], 0.396 (inactive); in test [5], -0.0185 (inactive); in test [6] it was 1.23 (inactive); in test [7], 0.222 (inactive). Further, the z-score in test [8] is -0.324 (inactive); in test [9] it was 0.512. In addition, the composite z-score in test [4] is -0.0513 (inactive); in test [10], -0.224.
Take `CCN(CC)c1ccc(N2CC=CC34O[C@@H]5/C=C\CCCOC(=O)C5[C@H]3C(=O)N(CCO)[C@@H]4C2=O)cc1` (stereo not given in full): the z-score in test [1] was -1.46; in test [2], 0.245 (inactive); in [3], -0.0391 (inactive); in test [5], -0.606 (inactive); in test [6] it was 0.747 (inactive); in test [7], -1.16 (inactive). Further, the z-score in test [8] was -1.26 (inactive); in test [9] it was 0.547. Also, the composite z-score in test [4] is 0.174 (inactive); in test [10] it was 0.56.
`COC(=O)[C@@]1(Cc2ccccc2)[C@H]2c3cc(C(=O)N(C)C)n(CCSCCO)c3C[C@H]2CN1C(=O)c1ccccc1`: the z-score was -0.821 in test [1]; 0.319 (inactive) in test [2]; -0.345 (inactive) in [3]; 0.15 (inactive) in [5]; 0.152 (inactive) in test [6]; -0.976 (inactive) in [7]. The z-score in test [8] was -0.68 (inactive); in test [9], -0.151. Moreover, the composite z-score in [4] was -0.394 (inactive); in test [10] it was 0.212.
Take `CN1C(=O)C2C=CC(C(O)C3=C[C@H]4C[C@@H](C3)C4(C)C)N(Nc3ccccc3)C2C1=O` (stereo not given in full): the z-score in [1] was -0.3; in test [2] it was 0.0844 (inactive); in [3], -0.419 (inactive); in test [5] it was 2.14 (inactive); in [6], 0.602 (inactive); in test [7], -0.328 (inactive). Also, the z-score was -0.369 (inactive) in test [8] and -0.52 in test [9]. For the same compound, the composite z-score in [4] was -0.0435 (inactive); in test [10], -0.174.
`CC(=O)NCCCC[C@@H]1NC(=O)[C@@H]2C[C@H](C(=O)NCCCCN(C)C)[C@H](c3cccc(OCCO)c3)N2C1=O`: the z-score in test [1] is 1.03; in test [2] it was 0.108 (inactive); in [3], -0.721 (inactive); in [5], -0.875 (inactive); in [6], 0.0173 (inactive); in [7], 0.374 (inactive). For the same compound, the values for the z-score in test [8] and in test [9] were 0.313 (inactive) and 0.507, respectively. In addition, the figures for the composite z-score in test [4] and in test [10] were -0.446 (inactive) and -0.404, respectively.
On to `COc1ccc(C(O)C2C=CC3C(=O)NC(=O)C3N2Nc2ccccn2)cc1` (stereo not given), for which the z-score in test [1] is -0.396; in test [2], 0.0843 (inactive); in test [3] it was -0.285 (inactive); in test [5] it was 0.366 (inactive); in test [6], 0.31 (inactive); in [7] it was -0.276 (inactive). Moreover, the z-score in test [8] was -0.401 (inactive); in [9], -0.721. Also, the composite z-score in test [4] is 0.91 (inactive); in test [10] it was -0.893.
Take `C=CCOC(=O)[C@@H]1[C@H]2C(=O)O[C@H](c3ccccc3)[C@H](c3ccccc3)N2[C@H](c2ccc(OCCOC(=O)[C@@H]3C[C@@H]4C(=O)N[C@@H](CCCC[N+](C)(C)C)C(=O)N4[C@@H]3c3cccc(OCCO)c3)cc2)[C@@]12C(=O)Nc1ccc(I)cc12`: the z-score is 1.34 in test [1]; -1.21 (inactive) in [2]; -0.669 (inactive) in test [3]; 1.18 (inactive) in test [5]; 1.98 (inactive) in test [6]; -0.62 (inactive) in [7]. Besides, the z-score in test [8] was -0.659 (inactive); in test [9] it was -0.847. The composite z-score in test [4] was -5.39 (inactive); in [10] it was -0.126.
Consider `[N-]=[N+]=NCc1ccccc1[C@@H]1OC(c2ccc(OCCCO)cc2)=N[C@]1(Cc1ccccc1N=[N+]=[N-])C(=O)N1CCOCC1`, for which the z-score in test [1] is -0.54; in test [2], -0.532 (inactive); in test [3], -1.21 (inactive); in [5], 0.727 (inactive); in [6], 0.602 (inactive); in test [7], -0.38 (inactive). Moreover, the z-score was -0.265 (inactive) in test [8] and -1.64 in test [9]. Moreover, the composite z-score in test [4] is -0.52 (inactive); in test [10], 0.358.
